Our source for the Potency and outcome values is PubChem BioAssay (NCATS).

For assay [1], the target named is Arylsulfatase A (Homo sapiens) (UniProt P15289). Kind of assay: qHTS screen for enhancers of Arylsulfatase A (ASA1): LOPAC Validation Assay (AID 720538). Further: potency means the concentration at half of the fitted maximal effect. In short, it runs like this: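 Enhancer assay in patient-derived MLD fibroblasts carrying ASA-I179S: 48 h compound exposure at 37 C, then 14 h room-temperature pNCS turnover (0.5 mM final) in lysis buffer. Read by fluorescence at 525/598 nm after NaOH stop.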
Sequence of Arylsulfatase A (Homo sapiens) (P15289 whole entry, looked up): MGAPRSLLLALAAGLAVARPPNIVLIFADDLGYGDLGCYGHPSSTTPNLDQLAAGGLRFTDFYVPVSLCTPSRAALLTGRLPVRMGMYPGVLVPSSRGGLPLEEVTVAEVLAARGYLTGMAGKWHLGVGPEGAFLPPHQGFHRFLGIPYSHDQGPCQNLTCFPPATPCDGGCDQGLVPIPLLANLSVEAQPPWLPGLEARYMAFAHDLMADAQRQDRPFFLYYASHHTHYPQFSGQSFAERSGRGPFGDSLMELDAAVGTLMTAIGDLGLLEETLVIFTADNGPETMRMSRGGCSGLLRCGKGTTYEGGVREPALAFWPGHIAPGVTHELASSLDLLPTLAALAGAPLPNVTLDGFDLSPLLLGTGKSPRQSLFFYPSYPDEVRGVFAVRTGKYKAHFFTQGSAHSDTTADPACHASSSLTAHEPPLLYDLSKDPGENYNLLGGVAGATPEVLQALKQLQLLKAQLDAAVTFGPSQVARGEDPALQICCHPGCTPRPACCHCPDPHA

Assay [2] is described as follows: qHTS for compounds that reverse cellular toxicity of Amyloid beta (A-beta) peptide in yeast: LOPAC Validation Assay (AID 720559). In short, it runs like this: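 Rescue of A-beta toxicity was scored as yeast growth by 600 nm absorbance after 48 hr at 30 C with compound. Normalization used DMSO (negative) and equimolar ferric chloride plus clioquinol (positive).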
A general note: qHTS replaces the single test concentration by a dilution series.

The nature of assay [3]: qHTS for Activators of Parkin Expression: LOPAC Validation Assay (NLuc Reporter) (AID 720572; further: potency means the concentration at half of the fitted maximal effect). In short, it runs like this: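 Parkin promoter-driven FLuc/NLuc neuronal reporter cells; 24 h plating, 7-pt dose response, 24 h at 37 C/5% CO2; FLuc then NanoLuc reagent, 10 min each, luminescence; DMSO/positive control normalized.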
The target of assay [4] is T1, Hexokinase-4 (Homo sapiens) + Glucokinase regulatory protein (Homo sapiens) (UniProt P35557+Q14397). Kind of assay: qHTS assay for inhibitors of recombinant human GCK-GKRP interaction: Diaphorase-coupled assay (AID 743205). In short, it runs like this: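 A kinetic fluorescence read (Ex 525/Em 590 nm, every minute for 30 minutes) tracked resorufin from a G6PDH-diaphorase coupled GCK reaction. It contained 10 nM GST-GCK, 10 nM FLAG-GKRP, 5 mM glucose, 0.4 mM ATP in Hepes pH 7.6. Normalized to with/without-enzyme DMSO controls.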
T1 sequence (P35557 whole entry, looked up): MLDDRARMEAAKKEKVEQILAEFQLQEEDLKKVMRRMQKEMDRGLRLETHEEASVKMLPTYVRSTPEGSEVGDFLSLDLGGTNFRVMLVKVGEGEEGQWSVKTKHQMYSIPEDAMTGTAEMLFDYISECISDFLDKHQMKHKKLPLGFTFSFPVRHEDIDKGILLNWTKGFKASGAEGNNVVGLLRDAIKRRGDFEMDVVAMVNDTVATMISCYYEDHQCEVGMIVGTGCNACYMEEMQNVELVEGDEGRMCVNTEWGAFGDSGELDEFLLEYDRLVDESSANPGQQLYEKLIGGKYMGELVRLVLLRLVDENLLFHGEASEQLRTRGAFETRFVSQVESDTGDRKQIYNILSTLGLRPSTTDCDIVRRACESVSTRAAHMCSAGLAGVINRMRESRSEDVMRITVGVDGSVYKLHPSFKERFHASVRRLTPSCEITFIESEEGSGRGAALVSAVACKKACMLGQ
T1 sequence (Q14397 whole entry, looked up): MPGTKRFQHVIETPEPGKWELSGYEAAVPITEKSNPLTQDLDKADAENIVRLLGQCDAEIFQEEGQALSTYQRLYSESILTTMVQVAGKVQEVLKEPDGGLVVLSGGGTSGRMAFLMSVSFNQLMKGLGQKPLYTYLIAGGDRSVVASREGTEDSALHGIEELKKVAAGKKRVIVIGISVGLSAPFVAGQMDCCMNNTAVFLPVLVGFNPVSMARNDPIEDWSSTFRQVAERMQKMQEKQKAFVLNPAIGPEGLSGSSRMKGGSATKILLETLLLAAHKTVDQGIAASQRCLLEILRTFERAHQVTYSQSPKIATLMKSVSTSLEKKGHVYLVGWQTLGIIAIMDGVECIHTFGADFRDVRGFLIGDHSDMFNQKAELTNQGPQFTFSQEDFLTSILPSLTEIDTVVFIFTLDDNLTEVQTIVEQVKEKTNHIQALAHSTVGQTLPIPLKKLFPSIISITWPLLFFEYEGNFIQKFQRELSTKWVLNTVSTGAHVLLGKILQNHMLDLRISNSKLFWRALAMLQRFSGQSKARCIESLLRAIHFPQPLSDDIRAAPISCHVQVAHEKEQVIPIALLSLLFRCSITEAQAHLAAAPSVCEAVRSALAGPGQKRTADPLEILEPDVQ

The target of assay [5] is T1, Hexokinase-4 (Homo sapiens) + Glucokinase regulatory protein (Homo sapiens). Kind of assay: qHTS assay for inhibitors of recombinant human GCK-GKRP interaction: ADP-Glo assay (AID 743206). The procedure, abridged: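 GST-GCK and FLAG-GKRP (15 nM each in the dispensed mix, with 2 uM S6P) react with 0.4 mM ATP and 5 mM glucose (final) in Hepes pH 7.6 for 60 min at room temperature. ADP is measured by ADP-Glo luminescence.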

Assay [6] has the same target. Kind of assay: qHTS assay for inhibitors of recombinant human GCK-GKRP interaction: HTRF assay (AID 743207). The procedure, abridged: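 After 60 min equilibration at room temperature with anti-FLAG XL665 and anti-GST antibodies, FRET ratio (665/615 nm, excitation 320 nm) was read. Proteins: GST-GCK and FLAG-GKRP, each 5 nM, plus 2 uM S6P, pH 7.1 buffer; GCK-free wells define minimum signal.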

Assay [7] is described as follows: qHTS for Activators of Parkin Expression: LOPAC Validation Assay (FLuc Reporter) (AID 720573). In short, it runs like this:
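FLuc signal from Parkin-promoter coincidence reporter neuronal cells, normalized to DMSO and positive control (100%). Cells (1,500/well) pre-incubated 24 h, then exposed to LOPAC compounds in 7-point dose response for 24 h at 37 C, 5% CO2.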

Inconclusive results are not listed. The source made the active and inactive calls. The call rests on the fitted dose curve; in most records, active means well fitted curve in the direction sought with a large enough effect; inconclusive means small, poorly fitted or top-dose-only effect, or another doubt; inactive means no such curve, though single readings can be large; an effect the other way counts as inactive or inconclusive.

Regarding `OCCN1CCN(CCCN2c3ccccc3C=Cc3ccccc32)CC1`, the Potency result in assay [1], in assay [3] and in assay [6] was “inactive” in each case. Also, the compound was classed as inactive in assay [2], in assay [4] and in assay [5].

With `CC(=O)OC(C)C[N+](C)(C)C` (configuration not stated), the Potency entry in assay [1], in assay [3] and in assay [6] was “inactive” each time. Moreover, the compound was classed as inactive in assay [2], in assay [4] and in assay [5].

`CN1C[C@H](C(=O)N[C@]2(C)O[C@@]3(O)[C@@H]4CCCN4C(=O)[C@H](Cc4ccccc4)N3C2=O)C[C@@H]2c3cccc4[nH]cc(c34)C[C@H]21`: the Potency entry in assay [1], in assay [3] and in assay [6] was “inactive” in each case. Moreover, the outcome in assay [2], in assay [7], in assay [4] and in assay [5] was inactive.

Regarding `CN(C(=O)CCCOc1ccc2[nH]c(=O)ccc2c1)C1CCCCC1`, the Potency result in assay [1], in assay [3] and in assay [6] was “inactive” in each case. Further, the compound was classed as inactive in assay [2], in assay [7], in assay [4] and in assay [5].

Regarding `Cc1ccc(=O)n(-c2ccccc2)c1`, the Potency entry in assay [1], in assay [3] and in assay [6] was “inactive” throughout. In addition, the result in assay [2], in assay [4] and in assay [5] was inactive.

For `CCCCNc1ccc(C(=O)OCCN(C)C)cc1`, the Potency result in assay [1], in assay [3] and in assay [6] was “inactive” in each case. Further, the outcome in assay [2], in assay [7], in assay [4] and in assay [5] was inactive.

As for `NS(=O)(=O)c1cc2c(cc1Cl)NC(C1CC3C=CC1C3)NS2(=O)=O` (configuration not stated), the Potency result in assay [1], in assay [3] and in assay [6] was “inactive” each time. Also, the compound was called inactive in assay [2], in assay [4] and in assay [5].

As for `Cc1nnc(SCC2=C(C(=O)O)N3C(=O)[C@@H](NC(=O)Cn4cnnn4)[C@H]3SC2)s1`, the Potency result in assay [1], in assay [3] and in assay [6] was “inactive” each time. The call in assay [2], in assay [4] and in assay [5] was inactive.

On to `COC(=O)[C@@H](N)Cc1ccc(O)c(O)c1`, for which, in assay [1], the Potency is 33.8 µM (active). The compound was classed as inactive in assay [2], in assay [4] and in assay [5]. The Potency entry in assay [3] and in assay [6] was “inactive” in each case.

For the compound `CN(C)CCCN1c2ccccc2Sc2ccccc21`, the Potency entry in assay [1], in assay [3] and in assay [6] was “inactive” in each case. Besides, the compound was called inactive in assay [2], in assay [7], in assay [4] and in assay [5].

With `OC(CCN1CCCCC1)(c1ccccc1)C1CCCCC1` (configuration not stated), the Potency result in assay [1], in assay [3] and in assay [6] was “inactive” in each case. In addition, the outcome in assay [2], in assay [7], in assay [4] and in assay [5] was inactive.

As to `CCNC(=O)N1CCN(CCCC(c2ccc(F)cc2)c2ccc(F)cc2)CC1`, the Potency result in assay [1], in assay [3] and in assay [6] was “inactive” each time. In addition, the outcome in assay [2], in assay [4] and in assay [5] was inactive.

As to `CCCN(CCC)CCc1cccc2c1CC(=O)N2`, the Potency result in assay [1], in assay [3] and in assay [6] was “inactive” in each case. For the same compound, the result in assay [2], in assay [7], in assay [4] and in assay [5] was inactive.

Consider `CCN1CCc2nc(N)oc2CC1`, for which the Potency result in assay [1], in assay [3] and in assay [6] was “inactive” each time. The outcome in assay [2], in assay [4] and in assay [5] was inactive.

Regarding `NC(N)=N/N=C/c1c(Cl)cccc1Cl`, the Potency result in assay [1], in assay [3] and in assay [6] was “inactive” in each case. The call in assay [2], in assay [7], in assay [4] and in assay [5] was inactive.

For `CC(=O)[C@]1(O)Cc2c(O)c3c(c(O)c2[C@@H](O[C@H]2C[C@H](N)[C@H](O)[C@H](C)O2)C1)C(=O)c1ccccc1C3=O`, the Potency entry in assay [1], in assay [3] and in assay [6] was “inactive” throughout. Further, the result in assay [2], in assay [4] and in assay [5] was inactive.

For the compound `COCCOC(=O)C1=C(C)NC(C)=C(C(=O)OC(C)C)C1c1cccc([N+](=O)[O-])c1` (configuration not stated), the Potency result in assay [1] and in assay [6] was “inactive” each time. The compound was called inactive in assay [2], in assay [7], in assay [4] and in assay [5]. In assay [3], the Potency was 2.06 µM (active).

Regarding `Nc1c2c(nc3ccccc13)CCCC2O` (configuration not stated), the Potency entry in assay [1], in assay [3] and in assay [6] was “inactive” in each case. For the same compound, the compound was classed as inactive in assay [2], in assay [4] and in assay [5].

Regarding `CCCN1C[C@H](CSC)C[C@@H]2c3cccc4[nH]cc(c34)C[C@H]21`, the Potency result in assay [1], in assay [3] and in assay [6] was “inactive” each time. Also, the compound was called inactive in assay [2], in assay [4] and in assay [5].

On to `CCCC(C(=O)OCCN(CC)CC)(c1ccccc1)c1ccccc1`, for which the Potency result in assay [1], in assay [3] and in assay [6] was “inactive” throughout. Also, the compound was called inactive in assay [2], in assay [4] and in assay [5].

Consider `NC(N)=NC(=O)Cc1c(Cl)cccc1Cl`, for which the Potency result in assay [1], in assay [3] and in assay [6] was “inactive” each time. In addition, the outcome in assay [2], in assay [7], in assay [4] and in assay [5] was inactive.

As to `NC(Cc1ccc(Cl)cc1)C(=O)O` (configuration not stated), the Potency entry in assay [1], in assay [3] and in assay [6] was “inactive” each time. Further, the call in assay [2], in assay [7], in assay [4] and in assay [5] was inactive.

In the case of `CC(C)NNC(=O)c1ccncc1`, the Potency entry in assay [1], in assay [3] and in assay [6] was “inactive” each time. Further, the outcome in assay [2], in assay [4] and in assay [5] was inactive.

Take `CN(C)CC/C=C1\c2ccccc2COc2ccccc21`: the Potency entry in assay [1], in assay [3] and in assay [6] was “inactive” throughout. The compound was called inactive in assay [2], in assay [7], in assay [4] and in assay [5].

As to `CCCN(CCC)C(=O)C(CCC(=O)O)NC(=O)c1ccccc1` (configuration not stated), the Potency entry in assay [1], in assay [3] and in assay [6] was “inactive” in each case. For the same compound, the result in assay [2], in assay [4] and in assay [5] was inactive.

On to `CCc1cccc(N(C)C(N)=Nc2cccc3ccccc23)c1`, for which the Potency entry in assay [1], in assay [3] and in assay [6] was “inactive” throughout. For the same compound, the outcome in assay [2], in assay [4] and in assay [5] was inactive.
